Only a selection was taken, and hits are over-represented in it overall.
VCAM1 TNFa pot: potentiators of TNFa-induced VCAM1 expression, primary screen, imaging, HUVEC, TNFa stimulus, immunofluorescence | 0.19% of 93,000 active | activation, % at 2 µM | HUVEC TNFa-stimulated VCAM-1 immunofluorescence, high-content imaging; scaled per plate to unstimulated/TNFa-only wells | AID 808, 2007;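 active = activation above the screen mean plus 3 SD, with well images confirming the hit on visual review, cut at about 28% in these data, passing the limit was not always enough; inconclusive = activation above that limit but images do not confirm it; inactive = activation not above that limit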;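 note: signal is the number of cytoplasmic VCAM-1 stained grains per positive cell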
VCAM1 pot conf: potentiators of TNFa-induced VCAM1 expression, confirmation, imaging, HUVEC, triplicate retest. AID 1034, 2008. activation, % at 2 µM. HUVEC TNFa-stimulated VCAM-1 immunofluorescence imaging. 230 tested, under 10 active. shares compounds with VCAM1 TNFa pot;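 active = activation above 30% in triplicate retests at 2 µM, then confirmed by visual review of the well images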;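 note: scaled per plate between unstimulated and TNFa-stimulated DMSO control wells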
* = called active by the depositor.

Results for O=C(CCCOc1ccccc1)Nc1ccc2c(c1)OCCO2 ?
VCAM1 TNFa pot: -8

What do the screens show for `CCOC(=O)N1CCN(C(=O)c2cc(S(=O)(=O)N3CCCC3)cn2C)CC1`?
VCAM1 TNFa pot: 4

Results for CN(C(=O)CSc1nc(-c2ccccc2)cn1N)C(c1ccccc1)c1ccccc1 ?
VCAM1 TNFa pot: -3

How did NC(=O)C1CCN(C(=O)CSc2ccccn2)CC1 do in these assays?
VCAM1 TNFa pot: 41*; VCAM1 pot conf: -6

What do the screens show for `Cc1cccc(OCCCCCn2ccnc2)c1`?
VCAM1 TNFa pot: -10

How did COc1ccc(NC(=O)CCC(=O)Nc2nnc(C(F)(F)F)s2)c(OC)c1 do in these assays?
VCAM1 TNFa pot: -16

How did CCOC(=O)c1nc2cc3n(c(C)c-2c1C)C(C)C(CC)=C3C (stereo unspecified) do in these assays?
VCAM1 TNFa pot: 28

How did COC(=O)c1cnn(C(=O)c2cc(OC)ccc2Br)c1N do in these assays?
VCAM1 TNFa pot: 1

Results for CC1CCCCC1NC(=O)c1ccc2c(c1)[nH]c(=O)n2C1CCCC1 (stereo unspecified) ?
VCAM1 TNFa pot: 0

What do the screens show for `COCc1nc2ccccc2n1CCCOc1ccccc1`?
VCAM1 TNFa pot: inconclusive; VCAM1 pot conf: -16

What do the screens show for `COCCNC(=O)CSc1nc2ccccc2c(=O)n1CC1CCCO1` (stereo unspecified)?
VCAM1 TNFa pot: 10

What do the screens show for `COc1ccc(S(=O)(=O)Nc2nc3n(n2)C(c2ccc(Cl)cc2)CC(=O)N3)cc1` (stereo unspecified)?
VCAM1 TNFa pot: -39

How did CCOC(=O)c1cnn(-c2nc(-c3ccc(C)cc3)cs2)c1C(F)(F)F do in these assays?
VCAM1 TNFa pot: -96

How did CC(=O)Nc1cc(C(=O)N2CCN(C)CC2)ccc1Sc1ccc(C)cc1 do in these assays?
VCAM1 TNFa pot: -8

How did CCOC(=O)CNC(=O)CSc1nnc(Cn2cnc3ccccc32)n1C do in these assays?
VCAM1 TNFa pot: 6

Results for Cc1ccc(S(=O)(=O)NCCCNC(=O)c2ccccc2)cc1 ?
VCAM1 TNFa pot: 2

How did COC(=O)CSCC(=O)Nc1cc2c(cc1C(C)=O)OCO2 do in these assays?
VCAM1 TNFa pot: 4

How did COc1ccccc1OCC(=O)Nc1ccc(C(N)=O)cc1 do in these assays?
VCAM1 TNFa pot: 51*; VCAM1 pot conf: -16

Results for CCCCN(CCCNC(=O)c1c(C)cc(=O)oc1C)c1ccccc1 ?
VCAM1 TNFa pot: 40*; VCAM1 pot conf: -6

What do the screens show for `CCc1cccc(CC)c1NC(=O)C1SC(=Nc2ccccc2C)C(c2nc3ccccc3s2)=C1N` (stereo unspecified)?
VCAM1 TNFa pot: -59

What do the screens show for `CN(C(=O)CSc1nc(N)nn1-c1ccccc1)c1ccccc1`?
VCAM1 TNFa pot: -7

Results for O=C(COC(=O)c1cnccn1)Nc1ccc2c(c1)OCO2 ?
VCAM1 TNFa pot: 2

How did CC(C)(C)NS(=O)(=O)c1ccc(CCC(=O)N2CCCCC2)cc1 do in these assays?
VCAM1 TNFa pot: -27

What do the screens show for `CCOC(=O)Cc1csc(SCC(=O)/C(C#N)=C(\C)N)n1`?
VCAM1 TNFa pot: -59

What do the screens show for `Cn1c(CN2CCOCC2)nnc1SCC(=O)NC1CCCCC1`?
VCAM1 TNFa pot: inconclusive; VCAM1 pot conf: -17

Results for O=c1cc(C(Cl)(Cl)Cl)oc2c1ccc1ccccc12 ?
VCAM1 TNFa pot: -80

What do the screens show for `O=c1c(C=Nc2ccc(Cl)cc2)c[nH]n1-c1cccc(Cl)n1`?
VCAM1 TNFa pot: 2

What do the screens show for `Cc1nonc1NC(=O)c1ccc(Cl)c(S(=O)(=O)N2CCCCC2)c1`?
VCAM1 TNFa pot: -2

How did Cc1ccc(OCCNS(=O)(=O)c2cccs2)cc1 do in these assays?
VCAM1 TNFa pot: -4

What do the screens show for `COc1cc(/C=C(/C#N)C(=O)NCCc2c[nH]c3ccccc23)ccc1OCc1ccccc1F`?
VCAM1 TNFa pot: -37

Results for CCc1c(C)sc(NC(=O)CC#N)c1C#N ?
VCAM1 TNFa pot: -17

What do the screens show for `COC(=O)c1nc2nc(C)cc(=O)n2[nH]1`?
VCAM1 TNFa pot: -7

What do the screens show for `O=C(COC(=O)Cc1cccc(C(F)(F)F)c1)NCC1CCCO1` (stereo unspecified)?
VCAM1 TNFa pot: 2

Results for CC1CCN(c2ccccc2NC(=S)NC(=O)c2ccco2)CC1 ?
VCAM1 TNFa pot: -6

Results for CN(C)CCCN1C(=O)CSC1c1ccccc1 (stereo unspecified) ?
VCAM1 TNFa pot: -7

What do the screens show for `CCCN1CNC(=S)N(c2cc(C)ccc2C)C1`?
VCAM1 TNFa pot: 6

Results for CCOC(=O)c1ccc(-n2nc(C(F)(F)F)c3c(C)cc(=O)oc32)cc1 ?
VCAM1 TNFa pot: 57*

Results for CN(CP(=O)(O)CN(C)S(C)(=O)=O)S(C)(=O)=O ?
VCAM1 TNFa pot: 32*; VCAM1 pot conf: -12

How did COc1ccc(C(=O)N[C@H](C(=O)NCC2CCCCC2)C(C)C)cc1 do in these assays?
VCAM1 TNFa pot: -18

How did CC(C)(C)C(=O)N1CCN(c2c(Cl)cccc2[N+](=O)[O-])CC1 do in these assays?
VCAM1 TNFa pot: 3

Results for CN1C(=O)CC(N2CCN(Cc3ccc(Cl)cc3)CC2)C1=O (stereo unspecified) ?
VCAM1 TNFa pot: 10

Results for O=S(=O)(NCCc1ccncc1)c1cc(Br)ccc1F ?
VCAM1 TNFa pot: -12

How did O=C(CCn1nnc(-c2cccs2)n1)N1CCc2ccccc2C1 do in these assays?
VCAM1 TNFa pot: 36*; VCAM1 pot conf: 2

How did COC(=O)c1nnn(CC(=O)Nc2cccc(Cl)c2)c1C(=O)OC do in these assays?
VCAM1 TNFa pot: 0

Results for CCOC(=O)c1c(C)cccc1OCC(N)=O ?
VCAM1 TNFa pot: -8

How did CC(C)C(=O)Nc1nc2c(ncn2C2CC(O)C(CO)O2)c(=O)[nH]1 (stereo unspecified) do in these assays?
VCAM1 TNFa pot: 30*; VCAM1 pot conf: -7

What do the screens show for `Cc1nc2sc(C(c3cccc(F)c3)N3CCCC(C)C3)c(O)n2n1` (stereo unspecified)?
VCAM1 TNFa pot: -2

Results for O=C(CSc1nnc(-c2cccs2)n1-c1ccccc1)N1CCc2ccccc21 ?
VCAM1 TNFa pot: 16

Results for CCn1cc([N+](=O)[O-])c(C(=O)N2N=C3/C(=C/c4cccs4)CCCC3C2c2cccs2)n1 (stereo unspecified) ?
VCAM1 TNFa pot: -44

What do the screens show for `Cc1ccc(OCC(=O)Nc2ccc([N+](=O)[O-])cn2)cc1C`?
VCAM1 TNFa pot: 1

How did CC1CCCN(CC(=O)Nc2ccc(S(=O)(=O)NC3CCCCC3)cc2)C1 (stereo unspecified) do in these assays?
VCAM1 TNFa pot: -7

Results for Clc1ccc(CSc2cc3c(nn2)-c2ccccc2CC3)cc1 ?
VCAM1 TNFa pot: -10

What do the screens show for `CCOc1ccc2nc(SCC(=O)NC(=O)NCc3ccco3)[nH]c2c1`?
VCAM1 TNFa pot: -1

What do the screens show for `COCCNC(=O)C(c1ccc(C)o1)N(C(=O)c1snc(C(N)=O)c1N)c1cc(C)cc(C)c1` (stereo unspecified)?
VCAM1 TNFa pot: -8

Results for Cc1ccc(OCCSc2nnc(-c3cccs3)n2C)cc1 ?
VCAM1 TNFa pot: 7

What do the screens show for `Cc1c(C(C)NC(=O)Nc2ccc(F)cc2F)cnn1C` (stereo unspecified)?
VCAM1 TNFa pot: 25

What do the screens show for `CCOC(=O)CNC(=O)c1cn(CC(C)C)c(=O)c2cc(OC)c(OC)cc12`?
VCAM1 TNFa pot: 55*; VCAM1 pot conf: -13

What do the screens show for `CC1CCc2nc(NC(=O)C3CCCO3)sc2C1` (stereo unspecified)?
VCAM1 TNFa pot: -12

What do the screens show for `CC(=O)c1ccc(C(C)(C)c2ccc(C(C)=O)s2)s1`?
VCAM1 TNFa pot: 13

How did Cc1ncoc1C(=O)Nc1ccc2c(c1)OCCO2 do in these assays?
VCAM1 TNFa pot: 81*; VCAM1 pot conf: -10
